Measured values from PubChem BioAssay (NCI).
The panel holds about 79,000 compounds, 15% with a hit somewhere; the sample as a whole holds those more often. Active and inactive are the calls of the source. Rule as the data show it: active = growth inhibition above about 70%; inactive = the rest.

Key:
[1] = NCI Yeast Anticancer Drug Screen. Data for the rad50 strain (AID 155);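 also: 0% = growth of vehicle-only cultures of the same strain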; conditions: S. cerevisiae rad50 strain growth inhibition; at 50.0 µM; hits give high values
How it was run: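 Vehicle-treated cultures provide the reference for the growth inhibition reported for compound-exposed, repair-deficient yeast.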

[2] = NCI Yeast Anticancer Drug Screen. Data for the mec2-1 strain (AID 157); conditions: S. cerevisiae mec2-1 strain, at 50.0 µM, hits give high values
How it was run: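 Each compound was tested on mec2-1 yeast, a strain altered in DNA damage repair or cell cycle control. Growth inhibition is reported relative to vehicle.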

[3] = NCI Yeast Anticancer Drug Screen. Data for the sgs1 mgt1 strain (AID 161);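 also: 0% = growth of cultures given vehicle only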; conditions: S. cerevisiae sgs1 mgt1 strain, at 50.0 µM, hits give high values
How it was run: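 Read-out: growth inhibition vs vehicle controls. Cells: mutant yeast strain deficient in DNA damage repair.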

[4] = NCI Yeast Anticancer Drug Screen. Data for the cln2 rad14 strain (AID 165);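 also: 0% = growth equal to vehicle treated cultures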; conditions: S. cerevisiae cln2 rad14 strain, at 50.0 µM, hits give high values
How it was run: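 Test compounds were added to cln2 rad14 yeast cultures; inhibition of growth was then determined by comparison with vehicle treatment.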

[5] = NCI Yeast Anticancer Drug Screen. Data for the bub3 strain (AID 167); conditions: S. cerevisiae bub3 mutant strain, at 50.0 µM, hits give high values
How it was run: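 Mutant yeast screening strain plus compound; vehicle-treated cultures serve as the 0% inhibition reference.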

[6] = NCI Yeast Anticancer Drug Screen. Data for the mlh1 rad18 strain (AID 175); conditions: S. cerevisiae mlh1 rad18 strain growth inhibition; at 50.0 µM; hits give high values
How it was run: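 Inhibition values reflect reduced growth of mutant yeast versus vehicle-treated controls following compound exposure; the mutations affect DNA damage repair.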

Measured: growth inhibition

CC1=C(C(=O)CC(=O)C(=O)Nc2cccc(Cl)c2C)Sc2ccccc2N1
inactive: [1] -18.8% | [2] -8.1% | [3] -31.4% | [4] 19.1% | [5] -13.6% | [6] -10.6%

Cn1ncc2c(=O)[nH]c(N)nc21
inactive: [1] 6.65% | [2] 31.2% | [3] -19.6% | [4] 1.2% | [5] -3.15% | [6] -5.85%

O=C1CCCc2[nH]c(=O)ccc21
inactive: [1] 13% | [2] -3.1% | [3] 0% | [4] -7.95% | [5] 0.3% | [6] 9.9%

O=C(O)C(Nc1ccc(Cc2ccc(NC(C(=O)O)c3ccccc3)cc2)cc1)c1ccccc1 (stereo unspecified)
inactive: [4] -4.5% | [5] 37.7%
active: [1] 94% | [2] 86% | [3] 92% | [6] 90%

O=C1CS/C(=N/C(=O)Nc2ccc(Cl)cc2)N1
inactive: [1] -1.9% | [2] 32.5% | [3] 16.1% | [4] -9.55% | [5] -6.95% | [6] 14.5%

CC1(C)COC(CCl)OC1
inactive: [1] 27.1% | [2] 17.9% | [3] 11.3% | [4] -16.5% | [5] 1.95% | [6] 30.9%

CCCCN(CCCC)c1ccc(N=C(C#N)c2ccc(N(CCCC)CCCC)cc2)cc1
inactive: [1] -21.4% | [2] -14.2% | [3] 14% | [4] -38.8% | [5] -3% | [6] 19.5%

COC1OC(CO)C(O)C(O)C1Br (stereo unspecified)
inactive: [1] 19.8% | [2] 13.9% | [3] 13% | [4] 31.7% | [5] 23.8% | [6] 21.2%

COc1ccc2c(c1OC(C)=O)C1=CC(OC(C)=O)=CCC13CCN(C)C3C2 (stereo unspecified)
inactive: [1] 2.75% | [2] -0.15% | [3] -10.8% | [4] -4.7% | [5] -6.4% | [6] -0.15%

CCC1=CCN2CCC34c5cc(C6(C(=O)OC)CC7CC(CC)CN(CCc8c6[nH]c6ccccc86)C7)c(OC)cc5N(C)C3C(O)(C(=O)OC)C(OC(C)=O)C1C24 (stereo unspecified)
inactive: [1] 0.2% | [2] 9.25% | [3] -3.95% | [4] 3.95% | [5] -1.55% | [6] 10.6%

COc1ccc(C(=O)NC(=S)Nc2cc(C(F)(F)F)ccc2Cl)cc1
inactive: [1] -18.6% | [2] 0.1% | [3] -11.2% | [5] -3.8% | [6] 11.7%
active: [4] 84.8%

COc1ccc(C(=O)/C=C/c2ccc(OC)c(OC)c2OC)c(O)c1
inactive: [1] 17.6% | [2] 1.4% | [3] -8.55% | [4] -18.5% | [5] 16.6% | [6] 14.7%

Cn1c(=O)c2c(ncn2C2C(=O)NNC2=O)n(C)c1=O
inactive: [1] -7.15% | [2] -8.45% | [3] -17.2% | [4] 2.35% | [5] 7.55% | [6] 0.9%

Cc1nnnn1C12CC3CC(CC(C3)C1)C2
inactive: [1] 11.7% | [2] 5.7% | [3] -5.75% | [4] -14.3% | [5] -15.7% | [6] 15.1%

O=S(Cc1cc2c(cc1Br)OCO2)c1ccccc1 (stereo unspecified)
inactive: [1] -27% | [2] -33.5% | [3] -20% | [4] -22.4% | [5] -37.7% | [6] -29.1%

CO/C=C/CCCNCc1ccccc1
inactive: [1] -4.5% | [2] -27.4% | [3] 20.6% | [4] 9.7% | [5] 6.3% | [6] 1.2%

O=C(O)C(CO)N=Cc1nc(-c2ccccc2)oc1O (stereo unspecified)
inactive: [1] 0.2% | [2] 6.05% | [3] 12.4% | [4] 9.25% | [5] -6.25% | [6] -11.8%

Cc1ccc(S(=O)(=O)OCC23CCC(C4CC42)C2CC23)cc1 (stereo unspecified)
inactive: [1] -21.9% | [2] -28.5% | [3] -14.8% | [4] 4.2% | [5] -10.1% | [6] 10.4%

O=[N+]([O-])c1ccc(/C=C/c2cc(N(CCO)CCO)c3ccccc3n2)cc1
inactive: [1] 8.35% | [2] -1.05% | [3] -31.2% | [4] -11.1% | [5] -0.4% | [6] -2.95%

C[C@H](N)C(O)/C=C/c1ccccc1 (stereo partly specified)
inactive: [1] 5.1% | [2] -9.05% | [3] -0.7% | [4] -2.55% | [5] -0.3% | [6] -7.05%

COc1cc2c(cc1C(C)c1ccc(OCc3ccccc3)cc1)OCO2 (stereo unspecified)
inactive: [1] -1.3% | [2] -1.1% | [3] -8.6% | [4] -13.1% | [5] 0% | [6] 9.65%

COc1ccc(C(N)C(=O)O)cc1 (stereo unspecified)
inactive: [1] -17.4% | [2] -9.4% | [3] -6.8% | [4] -21.6% | [5] -12.5% | [6] -10.9%

CC(Cl)(CCC(Cl)C(C)(C)Cl)C(=O)CBr (stereo unspecified)
active: [1] 89% | [2] 92.7% | [3] 92.8% | [4] 91.3% | [5] 92.3% | [6] 93.2%

O=C(C[n+]1cccc(C(=O)Nc2ccccc2)c1)Nc1ccc(Cl)cc1
inactive: [1] -2.65% | [2] -0.7% | [3] -2.35% | [4] 0.35% | [5] 6.7% | [6] 7.35%

CN1Cc2ccccc2-c2ccccc2C1
inactive: [1] 4.35% | [2] 1.8% | [3] -5.95% | [4] -32.8% | [5] 4.7% | [6] -2%

Cc1cc(Cl)ccc1NC(=O)/C(Cc1nc2ccc(C(=O)c3ccccc3)cc2[nH]c1=O)=N/NC(=O)c1ccncc1
inactive: [1] 21.9% | [2] 17.1% | [3] 1.45% | [4] -33.7% | [5] 4.7% | [6] 16.1%

CCCCCCCCCCCc1cc(=O)n(-c2cc(Cl)ccc2Cl)n1C
active: [1] 99.1% | [2] 99.3% | [3] 99.5% | [4] 98.7% | [5] 99% | [6] 99.2%

CC1C2(C)OC(=N)C(C#N)(C(c3ccco3)O2)C1(C#N)C#N (stereo unspecified)
inactive: [1] 6.75% | [2] 3.1% | [3] -6.55% | [4] 5.95% | [5] -9.65% | [6] -1.4%

CC(=O)OCC1OC(n2ncnc2CI)C(OC(C)=O)C(OC(C)=O)C1OC(C)=O (stereo unspecified)
inactive: [1] 36.5% | [2] 8.35% | [3] 13.6% | [4] 16.9% | [5] 4.15% | [6] 21.5%

CCOC(=O)/C(O)=C(/C=NC(=S)c1ccncc1)C(=O)OCC
inactive: [1] -28.2% | [2] -29.8% | [3] -15.3% | [4] -6.45% | [5] -13.8% | [6] -31%

O=C(O)c1nn(-c2ccc(Cl)cc2)c2c1C(=O)c1ccccc1C2=O
inactive: [1] 20.9% | [2] 14.7% | [3] -1.75% | [4] 14.1% | [5] 12% | [6] 4.65%

Cc1ccc(P(=S)(c2ccc(C)c3ccccc23)c2ccc(C)c3ccccc23)c2ccccc12
inactive: [1] -8.1% | [2] -6.3% | [3] -3.4% | [4] -8.7% | [5] 0.1% | [6] -4.9%

COC(=O)C1=CO[C@@H](C)[C@@H]2Cn3ccc4c5ccccc5nc-4c3C[C@H]12
inactive: [1] 2.4% | [2] -17.4% | [3] 14% | [4] 4.5% | [5] -3.9% | [6] 1.4%

COc1ccc(CCN2C(CC(=O)c3ccccc3)CCCC2CC(=O)c2ccccc2)cc1OC (stereo unspecified)
inactive: [1] -8.05% | [2] -10.4% | [3] -0.9% | [4] -0.2% | [5] 0.65% | [6] -2.75%

CCCOc1ccc(OCC(=O)c2ccccc2)cc1
inactive: [1] -23.9% | [2] -32.5% | [3] 25.8% | [4] 5.3% | [5] 61.5% | [6] 8%

CC(C)C(CN)(C(C)C)C(C)C
inactive: [1] 2.35% | [2] 9.65% | [3] -8.65% | [4] 8.55% | [5] 5.3% | [6] -8.6%

c1ccc(-n2nnnc2-c2nnnn2-c2ccccc2)cc1
inactive: [1] -7.35% | [2] -5.2% | [3] -1.5% | [4] -18.7% | [5] 20.7% | [6] -11%

O=C1c2ccsc2C(=O)c2sc(CO)cc21
active: [1] 90.3% | [2] 91.2% | [3] 91% | [4] 91.8% | [5] 90% | [6] 83%

O=C1CCCCCCCCC1=O
inactive: [1] 3.5% | [2] -6.4% | [3] -11.3% | [4] -4.05% | [5] -12.8% | [6] -11.2%

CCOC(=O)c1cnc2cc3c(cc2c1Nc1cccc(C)c1C)OCO3
inactive: [1] -9.9% | [2] -7.35% | [3] -16.4% | [4] -13% | [5] 3.5% | [6] -6.6%

CN(C)CC(Cc1ccccc1)c1ccccc1 (stereo unspecified)
inactive: [1] -19.9% | [2] -10.9% | [3] -18.6% | [4] 7.6% | [5] -5.4% | [6] -17.6%
